Source: PubChem BioAssay (several laboratories)
ANO1 activ = activates or potentiates the mouse TMEM16A chloride channel | Q8BHY3 | HEK293 TMEM16A/YFP-H148Q/I152L, iodide quench fluorescence; hits give low values | 340,000 tested, 0.3% active | B-score at 10 µM | AID 623877;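 active means fluorescence-ratio B-score plate-corrected deviation score at least 3 library SD below zero, with starting fluorescence score within 5 deviations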;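 further: channel opened by trigger with iodide after compound preincubation; score built on the fluorescence ratio of max minus min over baseline; more negative score means more quench and so TMEM16A activation or potentiation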
MEKK3 PB1 HTS = modulators (inhibitors or enhancers) of MEK5 binding to human MEKK3 PB1 domain; Q99759; bead-based flow cytometry, Alexa488-MEK5 binding to MEKK3; actives lie on both sides; 0 = blocked by unlabeled MEK5, 100 = vehicle; binding response (% of control), % at 10 µM; 290,000 tested, 1.4% active; AID 1529;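 active means binding response more than 3 SD above or below the average of its plate-row segment, actives on both sides; inconclusive means wells at one plate position flagged as instrument error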;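 further: Alexa488 bead fluorescence after subtracting the streptavidin-only scavenger bead signal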
Target sequence (Q99759 whole entry, looked up, the tested form may be a part): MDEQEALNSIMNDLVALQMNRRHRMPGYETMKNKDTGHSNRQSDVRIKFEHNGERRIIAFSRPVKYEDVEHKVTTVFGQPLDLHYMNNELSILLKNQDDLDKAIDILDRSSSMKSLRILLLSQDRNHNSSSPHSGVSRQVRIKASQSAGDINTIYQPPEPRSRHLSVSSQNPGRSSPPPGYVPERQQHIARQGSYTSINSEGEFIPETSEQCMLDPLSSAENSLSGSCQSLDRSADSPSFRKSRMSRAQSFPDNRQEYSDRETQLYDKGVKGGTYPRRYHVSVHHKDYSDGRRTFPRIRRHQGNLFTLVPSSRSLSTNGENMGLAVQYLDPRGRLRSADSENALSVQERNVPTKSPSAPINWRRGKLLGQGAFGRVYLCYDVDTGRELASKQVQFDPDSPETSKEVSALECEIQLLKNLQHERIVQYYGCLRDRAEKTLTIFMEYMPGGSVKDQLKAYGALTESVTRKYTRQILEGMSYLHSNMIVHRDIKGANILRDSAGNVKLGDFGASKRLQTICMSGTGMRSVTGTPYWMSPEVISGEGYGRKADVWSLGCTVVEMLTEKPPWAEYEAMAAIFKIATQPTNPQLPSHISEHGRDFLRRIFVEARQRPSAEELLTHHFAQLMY
NTR1 ag = activates human neurotensin receptor 1 | P30989 | NTR1-U2OS beta-arrestin-GFP spot imaging, agonist mode | activation, % at 20 µM | 330,000 tested, 0.17% active | AID 493036;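 active means activation at or above 40% of the spot to cytoplasm intensity ratio, with at least 20 cells analyzed; inconclusive means wells under 20 cells, flagged as cytotoxic or low count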;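 further: 0% = DMSO without peptide and 100% = 100 nM NTR1 peptide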
ANO1 block = mouse TMEM16A channel inhibition, primary screen; Q8BHY3; HEK293 TMEM16A/YFP iodide influx fluorescence, ionomycin; normalized B-score (activity score, 25-100; higher = stronger inhibition) at 10 µM; 310,000 tested, 1.2% active;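 active means ratio plate-corrected score three or more library SD toward inhibition, starting fluorescence score within five deviations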;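 further: score derived from kinetic fluorescence span divided by baseline fluorescence per well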
MEKK2 WT-MEK5 = raises or lowers MEK5 binding to wildtype human MEKK2 PB1 domain; Q9Y2U5; bead flow cytometry, Alexa488-MEK5 binding to MEKK2 WT; actives lie on both sides; binding response (% of control), % at 10 µM; AID 1531; 290,000 tested, 1.1% active; in the data active means binding response below about 67% or above about 130%; inconclusive means no clear call, values can overlap the other calls; inactive means in between
MEKK2 mut-MEK5 = signal of MEK5 binding to mutant human MEKK2 PB1 domain; bead flow cytometry, Alexa488-MEK5 binding to MEKK2 mutant; percent response, % at 10 µM; 290,000 tested, 0.35% active; AID 1530; in the data active means percent response above about 24%, passing the limit was not always enough
MEKK2wt confirm = raises or lowers MEK5 binding to wildtype human MEKK2, retest. binding response (% of control), % at 10 µM. bead flow cytometry, Alexa488-MEK5 binding to MEKK2 WT; actives lie on both sides. shares compounds with MEKK3 PB1 HTS. AID 1892. 5,900 tested, 2.4% active; in the data active means binding response below about 16% or above about 210%; inactive means in between
MEKK2mut confirm = signal of MEK5 binding to mutant human MEKK2, retest. shares compounds with MEKK3 PB1 HTS. bead flow cytometry, Alexa488-MEK5 binding to MEKK2 mutant. percent response, % at 10 µM. 5,900 tested, 2% active; in the data active means percent response mostly above about 71%, no sharp cut-off; inactive means mostly below about 38%;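 further: higher means compound restores mutant binding toward wildtype level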
MEKK3 confirm = MEKK3-MEK5 PB1 inhibition, single concentration confirmation; shares compounds with MEKK3 PB1 HTS; bead flow cytometry, Alexa488-MEK5 binding to MEKK3; hits give low values; binding response (% of control), % at 10 µM; 5,900 tested, 1.8% active; AID 1894;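 active means binding response below 72% of control, or above a set upper limit, though filed actives all read lower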;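 further: 100% = DMSO only wells and 0% = binding blocked by excess unlabeled MEK5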
The depositor's hits bear a star; i = inactive; ? = inconclusive; nt = no result given; [ ] = another dose, or the depositor's remark. Only some compounds are listed: those with a hit (about 3.4% of all), similar ones and a draw of the others.

SMILES | ANO1 activ | MEKK3 PB1 HTS | NTR1 ag | ANO1 block | MEKK2 WT-MEK5 | MEKK2 mut-MEK5 | MEKK2wt confirm | MEKK2mut confirm | MEKK3 confirm
O=c1c(C=NCCN2CCNCC2)c(-c2ccccc2)[nH]n1-c1ccc([N+](=O)[O-])cc1 | nt | 118 | 1 | i | 179* | 31 | 142 | 45 | 107
COCC(=O)Nc1cc(C(=O)Nc2cccc(C)c2C)ccc1Cl | i | 92 | -1 | i | 96 | -4 | nt | nt | nt
Cn1c(=O)c2ccccc2n(CC(=O)NCCC2=CCCCC2)c1=O | i | 99 | -2 | i | 98 | -1 | nt | nt | nt
O=C1Nc2ccccc2CCC1Sc1nnc(-c2ccc(Cl)cc2)s1 (centres undefined) | i | 96 | 12 | i | 94 | -3 | nt | nt | nt
O=C(/C=C/c1ccc(Cl)cc1)Nn1c(-c2cccs2)nc2ccccc2c1=O | i | 131* | 0 | i | 105 | 0 | 103 | 4 | 105
CCCN(CCC)S(=O)(=O)c1ccc(C(=O)Nc2nnc(CSC)o2)cc1 | i | 111 | 1 | i | 106 | 5 | nt | nt | nt
Cc1ccc(NC(=O)COC(=O)COc2cccc3c2OC(C)(C)C3)cc1C | i | 105 | 2 | i | 110 | 6 | nt | nt | nt
CCOc1ccccc1N/C(=N/c1nc(C)cc(C)n1)NC(=O)Nc1ccc(Cl)c(Cl)c1 | nt | 72*[inhibitor] | -2 | i | 94 | -1 | 100 | -5 | 102
COc1ccc(-c2[nH]n(-c3ccc([N+](=O)[O-])cc3)c(=O)c2C=NCCN2CCNCC2)cc1 | nt | 101 | 5 | i | 113 | 0 | nt | nt | nt
Cc1ccc(-c2csc(NC(=O)C[n+]3cc(-c4ccc(C)cc4)n4c3CCC4)n2)cc1 | i | 104 | 4 | i | 141* | 3 | 207* | 63 | 109
C[C@@H](O)C1NC(=O)[C@H](CCCCN)NC(=O)c2cc([N+](=O)[O-])cc(F)c2NCCCC[C@@H](C(N)=O)NC1=O (some centres undefined) | i | 108 | -1 | i | 141* | 14 | 143 | 22 | 102
CCCCNC(=O)/C(=C/c1ccco1)NC(=O)c1ccco1 | i | 98 | 0 | i | 99 | 2 | nt | nt | nt
Cc1ccc(SCC(=O)NCCSC(C)(C)C)cc1 | i | 95 | 0 | i | 100 | -2 | nt | nt | nt
Cc1ccc(C)n1-c1ccc(-c2ccn[nH]2)cc1 | i | 15*[inhibitor] | 0 | i | nt | 190* | 101 | -2 | 102
CN1CCN(c2ccc(Cl)cc2NC(=O)/C=C/c2ccc(F)cc2)CC1 | i | 108 | 0 | i | 195* | 51* | 185 | 60 | 109
CCCCN(C(=O)c1cnccn1)c1c(N)n(CCC)c(=O)[nH]c1=O | i | nt | -1 | nt | nt | nt | nt | nt | nt
CN1CCN(c2ccc(Cl)cc2NC(=O)CCN2C(=O)c3ccccc3C2=O)CC1 | i | 108 | 1 | i | 171* | 0 | 155 | 34 | 101
CCN1CCCC1CNC(=O)c1cc2c(-c3ccc(Cl)cc3)nn(C)c2s1 (centres undefined) | i | 112 | 9 | i | 210* | 29* | 167 | 31 | 101
OC(CN1CCNCC1)Cn1ccc2ccccc21 (centres undefined) | nt | 107 | 0 | i | 153 | 35* | 156 | 33 | 105
CCCCN(CCCNC(=O)c1ccc2nc(N3CCOCC3)sc2c1)Cc1ccccc1 | i | 105 | -2 | i | 158* | 20 | 167 | 37 | 109
COc1ccc(S(=O)(=O)N[C@@H](CC(C)C)C(=O)O)cc1 | i | 80*[inhibitor] | -1 | i | 87 | -4 | 102 | 2 | 106
NC(=S)N/N=C\c1c2ccccc2cc2ccccc12 | i | 93 | nt | i | 93 | 7 | nt | nt | nt
Cc1ccc(NC(=O)CSc2nnc(N)s2)cc1S(=O)(=O)N1CCOCC1 | i | nt | 0 | i | nt | nt | nt | nt | nt
CNC(=S)NCCc1ccccc1 | i | 103 | 0 | i | 103 | 7 | nt | nt | nt
CCOc1cc(CNCCO)cc(Br)c1OCc1ccc(Cl)cc1Cl | i | 115 | 6 | 100* | 212* | 51* | 204 | 58 | 110
SMILES | ANO1 activ | MEKK3 PB1 HTS | NTR1 ag | ANO1 block | MEKK2 WT-MEK5 | MEKK2 mut-MEK5 | MEKK2wt confirm | MEKK2mut confirm | MEKK3 confirm
Cc1ccccc1NC(=S)N(Cc1ccccc1)Cc1cccs1 | i | 95 | 5 | i | 94 | -4 | nt | nt | nt
O=S(=O)(c1ccc2oc(=S)[nH]c2c1)N1CCOCC1 | i | nt | 2 | nt | nt | nt | nt | nt | nt
O=C(Nc1nnc(-c2ccncc2)o1)c1ccccc1F | i | 129* | 2 | i | 112 | 19 | 99 | -5 | 104
O=C(/C=C/c1ccc(Br)o1)NC(c1ccccc1)c1ccccc1 | i | 140* | 0 | i | 102 | 1 | 97 | -5 | 102
CC(C)(C)[C@H]1COC(=O)CC/C=C\C[C@H](CC(=O)N(CCO)Cc2ccccc2)C(=O)N1 | i | nt | 0 | nt | nt | nt | nt | nt | nt
CCOC(=O)C1CCN(S(=O)(=O)c2ccc3c(c2)CC(C)N3C(=O)C2CC2)CC1 (centres undefined) | i | 98 | 0 | i | 101 | 4 | nt | nt | nt
COc1cccc(/C=C2\Sc3ccc(C(=O)NCc4cccnc4)cc3N(C)C2=O)c1 | i | 107 | 0 | i | 115 | 5 | nt | nt | nt
COc1cccc(CN2CC(C(=O)NCCOc3ccccc3)CCC2=O)c1 (centres undefined) | i | 101 | 0 | i | 101 | 1 | nt | nt | nt
O=C(CSc1nc2nc3c(cc2c(=O)n1-c1ccccc1)CCCC3)Nc1ccccc1 | i | 131* | 3 | i | 100 | -1 | 99 | 1 | 103
Cc1cc(C(=O)COC(=O)CC2Sc3ccccc3NC2=O)c(C)n1-c1ccccc1 (centres undefined) | i | 136* | 4 | i | 105 | 0 | 93 | -10 | 96
Clc1ccc2[nH]c3c(NCCN4CCOCC4)ncnc3c2c1 | i | 107 | 2 | i | 114 | 8 | nt | nt | nt
Cc1ccc2cc(CN(Cc3ccco3)C(=O)NC3CCCCC3)c(=O)[nH]c2c1C | i | 64*[inhibitor] | 2 | i | 78 | 1 | 118 | 10 | 108
